Experimental findings from ChEMBL document CHEMBL3988442, “University of Dundee, Small-Polar-MMV Screening Library” (2021) are described below.

In the experiment the test system is Leishmania donovani. The experiment is described as follows: Leishmania intramacrophage assay. It counts as functional, organism-based. More on the design: scale not given: in the data most compounds retested in dose-response had high values.

The whole screen tested about 69,000 compounds, of which about 1,000 (1.4%) showed an effect of 50% or more. The sample as a whole holds a higher share of strong results than the screen did.

As for `COc1cc(N2CC[C@H](O)[C@@H]2Cc2cnn(C)c2)ncn1`, the “Percent Effect” value (30 µM, 30.03 µM) was found to be 12.89%.
With `COc1ccccc1C(=O)N1C[C@@H]2CCCCN(CC(N)=O)[C@@H]2C1`, the “Percent Effect” value (30.3 µM, […]) is listed as -33.88%.
For `O=C(Nc1ccccn1)N(CCO)Cc1ccccc1Br`, the “Percent Effect” value (30 µM) was 5.548%.
`CN1CCN(Cc2ccc(-c3ccc(C(N)=O)cc3)nc2)CC1`: the “Percent Effect” value (30.3 µM, […]) is 77.28%.
Still for that read-out and setting: in the case of `CN1CCN(Cc2ccc(-c3ccc(-c4ccn[nH]4)cc3)nc2)CC1` it was 8.288%; in that of `CN1CCN(Cc2ccc(-c3ccc4[nH]ccc4c3)nc2)CC1`, -38.55%.
The same measure, in the same setting: the value for `CS(=O)(=O)N1CC[C@H]2OCC[C@@]2(C(=O)NCc2ccccn2)C1.O=C(O)C(F)(F)F` was 38.61%; that for `CC(C)N1CC2(CCCN(c3ccnc4ccccc34)C2)CCC1=O` (configuration not stated) was 61.79%; that for `CC(C)N1CC2(CCC1=O)CCN(c1ccnc3ccccc13)CC2` was 16.36%.
As for `CC(C)N1CC2(CCCN(c3ccccn3)C2)CCC1=O` (configuration not stated), the “Percent Effect” value (30.3 µM, […]) is 24.82%.
Regarding `CN1CCN(C(=O)c2cccc(S(=O)(=O)NCC3(C)COC3)c2)CC1`, the “Percent Effect” value (30.3 µM, […]) was found to be 33.44%.
`COc1cc(Cl)c(NCc2c(C)noc2C)cc1OC`: where the note is “30.3 µM, […]”, the “Percent Effect” value came out at 14.57%.
Still for that read-out and setting: the value for `COc1cc(NCc2c(C)noc2C)c(OC)cc1Cl` was 13.7%; that for `COC(=O)COc1cc(NCc2c(C)noc2C)c(Cl)cc1C` was 56.06%.
Take `O=C(CCc1nc2cccnc2[nH]1)Nc1ccc2c(c1)NC(=O)CO2`: the “Percent Effect” value (30.3 µM, […]) was 20.44%.
With `CN1C(=O)COc2cc(NC(=O)CCc3nc4cccnc4[nH]3)ccc21`, the “Percent Effect” value (30.3 µM, […]) came to 33.08%.
Same read-out and setting: the value for `CN1C(=O)COc2ccc(NC(=O)CCc3nc4cccnc4[nH]3)cc21` was 53.55%; that for `O=C(N[C@@H]1CCN(C(=O)c2cc[nH]c2)C[C@H]1O)c1ccccn1` was 4.682%; that for `CN1CCC(CNC(=O)c2cccc(CN3CCCCCC3)c2)C1` (configuration not stated) was -20.09%.
Same read-out and setting: the value for `CCC[C@H]1CN(S(C)(=O)=O)C[C@@H]1NC(=O)CCOCC` was -29.93%; that for `CCc1ccc(NC(=O)c2n[nH]c(-n3cnnc3)n2)cc1` was -23.27%.
Regarding `Cc1ccc(NC(=O)c2n[nH]c(-n3cnnc3)n2)cc1`, the “Percent Effect” value (30.3 µM, […]) was 53.89%.
As for `O=C(Nc1ccccc1)c1n[nH]c(-n2cnnc2)n1`, the “Percent Effect” value (30.3 µM, […]) came out at 15.16%.
On the same count and under the same terms, in the case of `O=C(NCC(O)(c1ccco1)C1CC1)c1ccccc1F` (configuration not stated) it was -8.312%.
Same read-out and setting: in the case of `CCCS(=O)(=O)CCN1CCOC(c2ccsc2)C1` (configuration not stated) it was 22.47%.
On to `CNS(=O)(=O)CC(=O)N1CCC(c2ccc(F)c(F)c2)CC1`, for which, for the setting “30.3 µM, […]”, the “Percent Effect” value was 9.155%.
Regarding `CC(C)c1nnc2n1CCN(C(=O)c1ccc3c(c1)NC(=O)CO3)C2`, the “Percent Effect” value (30.3 µM, […]) worked out at 10.03%.
`O=C(C1CCC1)N1C[C@@H]2CCN(c3cccnc3)C[C@@H]2C1.O=C(O)C(F)(F)F`: the “Percent Effect” value (30.3 µM, […]) is reported as 7.145%.
On to `Fc1cccc(N2C[C@H]3CCN(c4cccnc4)C[C@H]3C2)c1.O=C(O)C(F)(F)F`, for which, for the setting “30 µM, 30.03 µM”, the “Percent Effect” value turned out to be 57.72%.
`O=C(O)C(F)(F)F.O=C(c1ccc(F)cc1)N1C[C@@H]2CCN(c3cccnc3)C[C@@H]2C1`: where the note is “30.3 µM, […]”, the “Percent Effect” value is recorded as -2.032%.
As to `CCn1cnnc1C1CCN(C(=O)c2cccc3c2ccn3C)CC1`, the “Percent Effect” value (30 µM, 30.03 µM) is on record as 34.62%.
Turning to `CNC(=O)Cc1ccc(NC(=O)NC2(c3cccc(F)c3)CC2)cc1`, the “Percent Effect” value (30.3 µM, […]) was found to be 15.99%.
Still for that read-out and setting: in the case of `Clc1cccc(-c2cccc(N3CCC(NC4CCOCC4)CC3)c2)c1` it was 97.72%; in that of `O=C(Cc1cccc(O)c1)NC1CCN(c2cccc(Cl)c2)C1` (configuration not stated), 5.178%.
Same read-out and setting: in the case of `Cc1nnc(-c2cccc(N3CCC(NC4CCSC4)CC3)c2)s1` (configuration not stated) it was 17.73%.
`CCc1cccc(N2CCC(NC(=O)C3CCOCC3)CC2)c1`: for the setting “30 µM”, the “Percent Effect” value turned out to be 8.469%.
Take `Cc1nc(-c2cccc(N3CCC(NC4CCOCC4)CC3)c2)cs1`: the “Percent Effect” value (30.3 µM, […]) is on record as 22.64%.
`Cc1ccc(-c2cccc(N3CCC(NC4CCOCC4)CC3)c2)cc1`: the “Percent Effect” value (30.3 µM, […]) was found to be 88.48%.
With `CN(C(=O)Cn1nc(-c2cccs2)ccc1=O)C1CCS(=O)(=O)C1` (configuration not stated), under “30 µM, 30.03 µM”, the “Percent Effect” value is -0.2404%.
Take `CCn1nc(C)c2nnn(CC(=O)Nc3ccc(C)c(C)c3)c(=O)c21`: the “Percent Effect” value (30.3 µM, […]) is -87.23%.
The same measure, in the same setting: in the case of `COCCN1CCOCC12CCN(c1ccc(C#N)cc1)CC2.O=C(O)C(F)(F)F` it was 3.251%; in that of `O=C(N[C@@H]1CCCNC1)C1(Oc2ccc(Cl)cc2)CCNCC1`, 12.74%.
Same read-out and setting: the value for `CO[C@H]1COC[C@@H]1NC(=O)C1(Oc2ccc(Cl)cc2)CCNCC1` was 9.396%; that for `O=C(N[C@@H]1C[C@H]2CC[C@@H]1C2)C1(Oc2ccc(Cl)cc2)CCNCC1` was 99.44%.
In the case of `CCOc1ccc(OCc2nc3c(c(=O)[nH]2)CCNC3)cc1`, where the note is “30.3 µM, […]”, the “Percent Effect” value is on record as 15.57%.
`O=C(NCCCNc1ccc(C(F)(F)F)cn1)c1ccc(F)cc1Br`: the “Percent Effect” value (30 µM) is reported as 45.44%.
In the case of `COc1ccc(C(=O)NCCCNc2ccc(C(F)(F)F)cn2)cc1`, the “Percent Effect” value (30 µM) was found to be 37.73%.
On to `COc1ccc(Br)c(C(=O)NCCNc2ccc(C(F)(F)F)cn2)c1`, for which the “Percent Effect” value (30 µM, 30.03 µM) came to 56.64%.
Take `CCOC(=O)N1CCc2ccccc2C12CCNCC2.Cl`: under “30.3 µM, […]”, the “Percent Effect” value amounted to 0.5062%.
For the molecule `COCc1ccc(CNc2cncc(-n3cccn3)n2)cc1`, for the setting “30 µM”, the “Percent Effect” value turned out to be 27.73%.
As for `CNC(=O)COc1ccc(CNc2cncc(-n3cccn3)n2)cc1`, the “Percent Effect” value (30 µM) came out at 19.22%.
Still for that read-out and setting: in the case of `COC(=O)Nc1ccc(CNc2cncc(-n3cccn3)n2)cc1` it was 52.92%.
On to `CN1CC[C@H]2CN(C(=O)c3ccc4sc5c(c4c3)CCNC5=O)C[C@H]21`, for which the “Percent Effect” value (30.3 µM, […]) was determined as 4.332%.
Consider `CC(=O)N1CCC2(CC1)CCN(C(=O)c1ccc(F)c(C(F)(F)F)c1)C2`, for which the “Percent Effect” value (30.3 µM, […]) was -8.189%.
The same measure, in the same setting: the value for `COc1ccc(C2CN(c3nc(C)cc(C)n3)CCN2C(C)=O)cc1` (configuration not stated) was 30.74%; that for `Cc1cc(C)nc(N2CCc3ccc(OC(F)F)cc3C2)n1` was 84.87%.
As to `COc1ccc2c(c1)CN(c1cc(N3CCCC3CO)ncn1)CC2` (configuration not stated), the “Percent Effect” value (30.3 µM, […]) is recorded as 11.17%.
On the same count and under the same terms, in the case of `COc1cccc(O[C@H]2CCN(c3nc(C)cc(C)n3)CC[C@@H]2O)c1` it was -35.99%; in that of `COc1ccc2c(c1)CN(c1nc(C)cc(C)n1)CC2`, 98.91%; in that of `COc1ccnc(N2CCc3ccc(OC(F)F)cc3C2)n1`, -15.45%.
On the same count and under the same terms, the value for `O=C(CNC(=O)C1(c2ccc(F)cc2F)CCC1)Nc1cccnc1` was -11.9%.
Same read-out and setting: the value for `COc1cccc2c1OCC(CNC(=O)CN(C)C1CCCC1)C2` (configuration not stated) was -18.43%.
